# CBX7 AlphaScr – blocks human CBX7 binding to H3K27me3 peptide; O95931; AlphaScreen His6-CBX7 / biotin-H3K27me3 peptide binding; hits give low values; normalised signal (fraction of DMSO) (test concentration not listed); 66,000 compounds, 1.1% hits; AID 1224903; in the data active = normalised signal below about 0.5
# Target sequence (O95931 whole entry, looked up): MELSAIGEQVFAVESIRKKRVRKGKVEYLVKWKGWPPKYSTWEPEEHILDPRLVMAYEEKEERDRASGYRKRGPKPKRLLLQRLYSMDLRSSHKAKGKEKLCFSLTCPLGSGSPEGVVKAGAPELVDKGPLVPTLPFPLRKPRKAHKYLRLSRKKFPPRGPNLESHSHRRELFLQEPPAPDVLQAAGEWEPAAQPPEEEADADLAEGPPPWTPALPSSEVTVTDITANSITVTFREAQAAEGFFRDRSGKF
# Numbers stand for hits; . = inactive. The entries come from a sample that favours hits as a whole.
SMILES,CBX7 AlphaScr
CN(c1ccc(F)cc1)S(=O)(=O)c1ccc2[nH]cc(C(=O)NCC3CCCO3)c(=O)c2c1 (stereo unspecified),.
CN(C(=O)CN1C(=O)COc2ccc(S(=O)(=O)N3CCOCC3)cc21)C1CCCCC1,.
O=C(c1ccc2c(c1)N(Cc1ccccc1)CCS2)N1CCN(c2ccc(Cl)cc2)CC1,.
COc1ccc(CN(C)CCc2ccccn2)cc1OCc1ccccc1,.
c1cncc(-c2nc3ccccn3c2Nc2ccc3c(c2)OCCO3)c1,.
COc1ccc2nc(NC(=O)c3ccc(S(=O)(=O)N4CCCCC4)cc3)sc2c1,.
CC1=Nc2cc(C(=O)NCCN3CCCCC3C)ccc2Sc2ccc(Cl)cc21 (stereo unspecified),.
COc1ccc(OCC(O)CN2CCCCC2)cc1 (stereo unspecified),.
CCCCN(CC)S(=O)(=O)c1ccc(C(=O)Nc2nc(-c3ccncc3)cs2)cc1,.
Cc1ccc(NC(=O)c2cc3c(C)nn(-c4ccccc4)c3s2)cc1,.
CC(C)(C)n1cnc2cc(NCc3ccccc3Cl)ccc21,0.4
Cc1ccn2c(Nc3ccc(F)cc3)c(-c3ccccn3)nc2c1,.
CCOC(=O)CCCCC(=O)c1[nH]c(=O)[nH]c1CSc1nnc2c(n1)[nH]c1ccccc12,0.42
CC1CC(C)CN(S(=O)(=O)c2ccc(C(=O)Nc3nnc(-c4ccc(Cl)s4)o3)cc2)C1 (stereo unspecified),0.4
O=C(Nc1ccc2oc(-c3cccnc3)nc2c1)c1ccc(-c2ccc(F)cc2)o1,.
CCOc1ccccc1NC(=O)Cn1ncc2c1-c1cc(C)ccc1OC2,.
O=C1c2ccccc2C(Nc2cccnc2)N1c1cccnc1 (stereo unspecified),0.069
COc1ccc(OC)c(CNC(=O)CCCc2cn(C)c3ccccc23)c1,0.46
CCOC(=O)N1CCN(c2c(N3CCCCC3)c(=O)c2=O)CC1,.
COc1ccc(Nc2c(-c3ccccn3)nc3cc(C)ccn23)cc1,0
CCc1nnc(NS(=O)(=O)c2ccc(NC(=O)Cc3ccccc3)cc2)s1,.
Cc1ccc2c(c1)N(CCCC(=O)NC1CCCC(C)C1C)C(=O)CO2 (stereo unspecified),.
CCN(CCCNC(=O)Cc1cn(C)c2ccccc12)c1ccccc1,0.5
COc1ccc(CNC(=O)CCc2cn(C)c3ccccc23)c(OC)c1,.
CCOC(=O)c1cnc2ccc(OC)cc2c1Nc1ccc(OC)cc1,.
SMILES,CBX7 AlphaScr
COc1ccc(CCNC2CC(=O)N(c3ccc(Br)cc3)C2=O)cc1 (stereo unspecified),.
COc1ccc(-c2nnc(Nc3ccc(Cl)cc3)c3ccccc23)cc1,.
Cc1cccc(Nc2nnc(C(C)(C)C)c(=O)[nH]2)c1C,.
Cc1ccc(NCc2nc(-c3ccccc3)no2)cc1,.
Cc1ccn2c(Nc3ccc(C(C)C)cc3)c(-c3ccsc3)nc2c1,.
Clc1ccc(-c2nc3ncccn3c2Nc2ccc3c(c2)OCCO3)cc1,.
Clc1ccc(-c2cnc(-c3ccncc3)o2)cc1,.
Cc1c(C(=O)Nc2ccc(F)cc2)sc2ncn(CC(=O)N3CCCC(C)C3)c(=O)c12 (stereo unspecified),.
COc1cc(C(=O)Nc2nc(-c3ccccn3)cs2)cc(OC)c1OC,0
CCN(CCCNC(=O)c1nn(-c2ccccc2OC)c(=O)c2ccccc12)c1cccc(C)c1,0.481
CC(=O)Nc1ccc(S(=O)(=O)Nc2ccc(S(=O)(=O)Nc3nccc(C)n3)cc2)cc1,.
COc1cc(-c2nc(-c3cccs3)c(-c3cccs3)[nH]2)ccc1O,0.438
CCCCOc1ccc(N2C(=O)CC(N3CCC(C(N)=O)CC3)C2=O)cc1 (stereo unspecified),.
CCCCCC1CCC(c2ccc(-c3nc(-c4ccncc4)no3)cc2)CC1 (stereo unspecified),.
O=C(CCNC(=O)Cn1ccc2ccccc2c1=O)NCCCN1CCCC1=O,.
COc1ccc(NC(=O)NCCCN2CCN(c3cccc(Cl)c3)CC2)cc1,.
CC1CN(S(=O)(=O)c2ccc(C(=O)Nc3nnc(-c4cccs4)o3)cc2)CC(C)O1 (stereo unspecified),.
CC(C)(C)c1ccc(-c2nnc3sc(-c4ccccn4)nn23)cc1,0.11
Cc1nnc(Nc2ccc(S(=O)(=O)Nc3nccs3)cc2)c2ccccc12,0.49
COc1ccc(-c2nc3cc(C)ccn3c2NC(=O)C(C)C)cc1,.
CCOc1ccc(N2C(=O)CC(N3CCN(C(c4ccccc4)c4ccccc4)CC3)C2=O)cc1 (stereo unspecified),.
CCOC(=O)c1cnc2ccc(OCC)cc2c1Nc1ccc(OCC)cc1,.
NS(=O)(=O)c1ccc(Nc2nnc(-c3ccc(O)cc3)c3ccccc23)cc1,.
COc1cccc(NC2c3ccccc3C(=O)N2c2cccnc2)c1 (stereo unspecified),.
Cc1ccc(-c2nnc(Nc3ccc(Cl)cc3)c3ccccc23)cc1S(=O)(=O)NCCO,.
SMILES,CBX7 AlphaScr
Fc1ccc(Nc2nc(SCc3ccncc3)nc3ccccc23)cc1,.
COc1ccc(Nc2c(-c3ccccn3)nc3ccc(Cl)cn23)cc1,.
COc1cccc(CNC(=O)CCCOc2cc(=O)n(C)c3ccccc23)c1,.
COc1ccc(N2Cc3cccc(C(=O)Nc4ccccc4OC)c3C2=O)cc1,.
Cc1ccc(-c2nc3ncccn3c2Nc2c(C)cccc2C)cc1,.
O=C1Nc2ccccc2Oc2cc([N+](=O)[O-])cc(OCCO)c21,.
COC(=O)c1c[nH]n2c(NC3CCC(C)CC3)c(-c3cccc(C)c3)nc12 (stereo unspecified),0.24
Cc1ccc(C)c2[nH]c(=O)c(CCNC(=O)C3CCCC3)cc12,.
Brc1cccc(-c2nc3ccccn3c2Nc2ccc3c(c2)OCCO3)c1,0.44
CCCCCCCNC(=O)CN1N=C(c2ccc(Cl)cc2)CCC1=O,.
Cc1ccc(OCc2nc(C#N)c(N3CC(C)CC(C)C3)o2)cc1 (stereo unspecified),.
COc1ccc(OC)c(Nc2nc(-c3sc(C)nc3C)cs2)c1,.
CC(C(=O)NC1CCCCC1)C1Sc2ccccc2NC1=O (stereo unspecified),.
Cc1ccc(-c2nc3cnccn3c2NC2CCCC2)cc1,.
CCCN(CCC)C(=O)c1cc2c(n(-c3ccccc3)c1=O)CC(C)(C)CC2=O,.
COC(=O)c1c[nH]n2c(NCCc3ccccc3)c(-c3cccc(OC)c3)nc12,.
c1ccc(-c2nnc(-c3ccccn3)nc2-c2ccccc2)cc1,0.0503
CCC(=O)Nc1nc(C)c(-c2csc(Nc3ncccn3)n2)s1,.
CCOC(=O)N1CCN(C(=O)C2CCCN(c3nc4ccc(OCC)cc4s3)C2)CC1 (stereo unspecified),.
Cc1ccc(S(=O)(=O)c2cn(CC(=O)Nc3ccccc3)c3ccc(Cl)cc3c2=O)cc1,.
O=C(NCc1ccccn1)C1CCC(CNS(=O)(=O)c2cccc3cccnc23)CC1 (stereo unspecified),.
CN(c1ccccc1)S(=O)(=O)c1ccc(C(=O)Nc2nc(-c3ccc(Cl)cc3)cs2)cc1,.
O=S(=O)(Nc1nccs1)c1ccc(Nc2nnc(-c3ccccc3)c3ccccc23)cc1,0.046
c1ccc(Cn2c(NCc3ccc4c(c3)OCO4)nc3ccccc32)cc1,.
O=C(c1ccc2c(c1)N(Cc1ccc(F)cc1)CCS2)N1CCN(c2ccccc2)CC1,.
CC(NC(=O)c1ccc2c(c1)N(Cc1ccccc1)C(=O)CS2=O)c1ccccc1 (stereo unspecified),.
CCC(=O)Nc1nc(C)c(-c2csc(Nc3cc(OC)ccc3OC)n2)s1,0.5
